Results from PubChem BioAssay AID588651 (The Scripps Research Institute Molecular Screening Center, 2011).
The source made the active and inactive calls. No stated cut-off is given here; in the data, active means inhibition above about 65%; inactive means the rest.

These compounds were tested on Antitargets (assay: Fam108b inhibition by ABPP, late-stage follow-up, biochemical, gel-based ABPP, recombinant soluble Fam108b, HTS hits, complex proteome (AID 588651;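 further: Fam108b spiked into mouse brain membrane proteome; tested at 20 µM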)). Conditions: FP-rhodamine labeling in proteome.

SMILES | outcome
CCn1nc([N+](=O)[O-])c(C(C#N)c2nc3cc(C(F)(F)F)ccc3s2)c(Cl)c1=O (centres undefined) | inactive
CC(C)(C)c1nc2scc(-c3cccs3)c2c(=O)o1 | inactive
Cc1c(O)ccc(C=NNc2nc(-c3cccnc3)nc3ccccc23)c1O | active
CN(C)S(=O)(=O)c1cccc(NC(=O)COC(=O)c2cc(-c3cccc(Br)c3)nc3ccccc23)c1 | inactive
Nc1cc(C(=O)O)c(N)c2c1C(=O)c1ccccc1C2=O | inactive
O=c1oc(-c2ccccc2Cl)nc2ccsc12 | inactive
Cc1ccc(-n2c(O)c(/C=N/Nc3ccc(S(=O)(=O)N4CCOCC4)cc3[N+](=O)[O-])c3ccccc3c2=O)c(C)c1 | inactive
COc1ccc(S(=O)(=O)/N=C2\C=C(Nc3ccc(O)cc3)C(=O)c3ccccc32)cc1 | inactive
Cc1ccc(S(=O)(=O)Nc2ccccc2C(=O)Nc2nc(-c3ccc(F)cc3)cs2)cc1 | inactive
O=C(Nc1ccc(N2CCCC2)c(S(=O)(=O)Nc2cccc(C(F)(F)F)c2)c1)c1cccs1 | inactive
Cc1cc(Nc2ccc(Cl)cc2)nc(NCc2ccccc2)n1 | inactive
O=C(Nc1cccc(-c2csc(Nc3ccc(Cl)cc3)n2)c1)c1cc([N+](=O)[O-])cc(C(F)(F)F)c1 | inactive
Cc1ccccc1NC1=C/C(=N\S(=O)(=O)c2cccs2)c2ccccc2C1=O | inactive
O=C1C(Cl)=C(Nc2ccc3cn[nH]c3c2)C(=O)c2ccccc21 | inactive
Cn1c(O)c(C=NNC(=O)c2cc3ccccc3cc2O)c2ccccc21 | inactive
O=c1oc(-c2ccccc2F)nc2scc(-c3ccccc3)c12 | inactive
O=C1C(Cl)=C(N2CCC(C(=O)O)CC2)C(=O)c2ccccc21 | inactive

SMILES | outcome
COc1cc(-c2nc(-c3ccc4c(c3)-c3ccccc3S4(=O)=O)c(-c3ccccc3)[nH]2)cc(OC)c1O | inactive
O=c1ccc2cc3c([nH]c4ccc(Br)cc43)oc-2c1O | inactive
COc1ccc(NC(=S)Nc2ccc3nsnc3c2)cc1 | inactive
CCc1ccc(S(=O)(=O)/N=C2\C=C(Nc3cccc(C(=O)O)c3)C(=O)c3ccccc32)cc1 | inactive
O=C(Nc1ccc(-c2csc(Nc3ccc(Cl)cc3)n2)cc1)c1cccc(C(F)(F)F)c1 | active
COc1ccc(/C=C/C(=O)OCC(=O)Nc2cccc(Oc3ccccc3)c2)c(OC)c1 | inactive
O=C(NC1CCCCC1)c1sc(=S)n2c1[nH]c(=O)c1ccccc12 | inactive
O=C1c2ccccc2-c2onc3ccc(NCCCn4ccnc4)c1c23 | inactive
O=[N+]([O-])c1ccc(NN=Cc2ccccc2O)cc1 | inactive
Brc1ccc(-c2csc(Nc3nc(-c4ccc(Br)cc4)cs3)n2)cc1 | inactive
Cc1ccc(S(=O)(=O)/N=C2\C=C(Nc3cccc(C(=O)O)c3)C(=O)c3ccccc32)cc1 | inactive
COc1cc2c(cc1NC(=O)Nc1ccccc1)oc1ccccc12 | inactive
Cc1[nH]c2c(C)cccc2c1CCNC(=O)c1ccc2c(c1[N+](=O)[O-])C(=O)c1ccccc1C2=O | inactive
Cc1ccc2nc(CSc3nc(C)ccc3C#N)[nH]c2c1 | inactive
Oc1c(Cl)cc(Cl)c(Cl)c1Cc1c(O)c(Cl)cc(Cl)c1Cl | inactive
N=c1oc2cc(O)ccc2cc1C(=O)Nc1ccc(Br)cc1 | inactive
O=C(Nc1cccc(C(F)(F)F)c1)Nc1ccc(N2CCCC2)c(S(=O)(=O)Nc2ccccc2Cl)c1 | active
